Where “and” joins values, the source holds several entries; their conditions need not be identical. Equal values may be shown once. Some compounds were tested as several samples or in several runs, with calls that do not always agree. Calls of active or inactive are those of the source. Rule for the calls: active = hit-call score of the fitted dose curve at least 0.9, where 1 is the maximum; inactive = score below 0.9.

Read-out in assay [1]: Vascular endothelial growth factor receptor 2 (Homo sapiens) (UniProt P35968)
Kind of assay: BSK_4H_VEGFRII: BioMAP Diversity Plus: 4H Assay for Vascular endothelial growth factor receptor 2 (VEGFR2) Biomarker Activity (AID 2283031). The note with it: primary human endothelial cells (HUVEC); actives raise or lower the signal. A digest of the protocol:
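ELISA read-out of VEGFRII in primary human umbilical vein endothelium, taken 24 h after chemical treatment. Responses are expressed relative to DMSO, with bidirectional fitting.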

Read-out in assay [2]: Human Leukocyte Antigen - DR isotype (HLADR), HLA-DRA (gene 3122)
In words: BSK_BE3C_HLADR: BioMAP Diversity Plus: BE3C Assay for Human Leukocyte Antigen - DR isotype (HLADR) Biomarker Activity (AID 2283032). To be noted: primary human bronchial epithelial cells; actives raise or lower the signal. The method in brief:
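ELISA read-out of HLA-DR on human lung bronchial epithelial primary cells, measured 24 h post-dosing. Both increases and decreases were scored relative to DMSO vehicle.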

Read-out in assay [3]: Vascular cell adhesion molecule 1 (VCAM1), VCAM1 (gene 7412)
Kind of assay: BSK_4H_VCAM1: BioMAP Diversity Plus: 4H Assay for Vascular cell adhesion molecule 1 (VCAM1) Biomarker Activity (AID 2283033).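 For outcome: cell-surface VCAM-1 protein measured by ELISA.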 The note with it: primary human endothelial cells (HUVEC); actives raise or lower the signal. The method in brief: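 ELISA read-out of VCAM-1 on human umbilical vein endothelium 24 hours after chemical dosing; gain or loss of signal was fitted relative to DMSO, with sulforhodamine B staining of parallel cultures flagging overt cytotoxicity.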

Read-out in assay [4]: Monokine induced gamma interferon (MIG), CXCL9 (gene 4283)
In words: BSK_BE3C_MIG: BioMAP Diversity Plus: BE3C Assay for Monokine induced gamma interferon (MIG) Biomarker Activity (AID 2283035).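 Note: MIG protein measured by ELISA in BE3C cultures after 24 h of dosing.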 The note with it: primary human bronchial epithelial cells; actives raise or lower the signal. The method in brief:
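ELISA read-out of MIG in human lung bronchial epithelial primary cultures, 24 h post-dosing. Bidirectional curve fit vs DMSO baseline.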

Read-out in assay [5]: Transforming growth factor beta 1 (TGFb1), TGFB1 (gene 7040)
In words: BSK_BE3C_TGFb1: BioMAP Diversity Plus: BE3C Assay for Transforming growth factor beta 1 (TGFb1) Biomarker Activity (AID 2283036;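 note: TGF-b1 protein level measured by ELISA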). To be noted: primary human bronchial epithelial cells; actives raise or lower the signal. The method in brief: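 Primary human lung bronchial epithelial cells; compound exposure 24 h; TGF-b1 by ELISA; bidirectional fit, DMSO baseline. Parallel SRB total-protein staining for cytotoxicity.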

Read-out in assay [6]: Plasminogen activator inhibitor-1 (PAI1), SERPINE1 (gene 5054)
In words: BSK_BE3C_PAI1: BioMAP Diversity Plus: BE3C Assay for Plasminogen activator inhibitor-1 (PAI1) Biomarker Activity (AID 2283037). The note with it: primary human bronchial epithelial cells; actives raise or lower the signal. A digest of the protocol: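 Primary human lung bronchial epithelial cells; chemical dosing; 24 h; PAI-1 measured by ELISA; bidirectional fit referenced to DMSO as negative control.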

Read-out in assay [7]: urokinase plasminogen activator (uPA), PLAU (gene 5328)
In words: BSK_BE3C_uPA: BioMAP Diversity Plus: BE3C Assay for urokinase plasminogen activator (uPA) Biomarker Activity (AID 2283038).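 Note: uPA protein level quantified by ELISA in cell cultures; uPA read one day after compound addition.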 To be noted: primary human bronchial epithelial cells; actives raise or lower the signal. A digest of the protocol:
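Bronchial epithelial cells (human, primary); chemical 24 h; uPA by ELISA; bidirectional fit vs DMSO. SRB (0.1%, after 10% TCA fixation, 560 nm) in parallel cultures for cytotoxicity.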

Read-out in assay [8]: Urokinase-type plasminogen activator receptor (uPAR), PLAUR (gene 5329)
Kind of assay: BSK_BE3C_uPAR: BioMAP Diversity Plus: BE3C Assay for Urokinase-type plasminogen activator receptor (uPAR) Biomarker Activity (AID 2283039).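 For outcome: uPAR protein level measured by ELISA on the cells; cells exposed to compound for one day before measurement.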 The note with it: primary human bronchial epithelial cells; actives raise or lower the signal. The method in brief: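 Human bronchial epithelial primary cells; chemical exposure 24 h; uPAR by ELISA; bidirectional fit vs DMSO control.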

Read-out in assay [9]: Interleukin-6 (IL6), IL6 (gene 3569)
Kind of assay: BSK_CASM3C_IL6: BioMAP Diversity Plus: CASM3C Assay for Interleukin-6 (IL6) Biomarker Activity for (AID 2283040). To be noted: primary human coronary artery smooth muscle cells; actives raise or lower the signal.

Read-out in assay [10]: Tissue plasminogen activator (tPA), PLAT (gene 5327)
In words: BSK_BE3C_tPA: BioMAP Diversity Plus: BE3C Assay for Tissue plasminogen activator (tPA) Biomarker Activity (AID 2283041).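 Note: tPA level quantified by ELISA one day after compound addition.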 To be noted: primary human bronchial epithelial cells; actives raise or lower the signal. A digest of the protocol:
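Primary human lung bronchial epithelial cultures receive test chemical; after 24 h, tPA is quantified by ELISA, and gain or loss of signal is fitted bidirectionally relative to DMSO baseline.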

Read-out in assay [11]: Interleukin-8 (IL8), CXCL8 (gene 3576)
In words: BSK_CASM3C_IL8: BioMAP Diversity Plus: CASM3C Assay for Interleukin-8 (IL8) Biomarker Activity (AID 2283042).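 Note: IL-8 protein level quantified by ELISA.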 The note with it: primary human coronary artery smooth muscle cells; actives raise or lower the signal.

Read-out in assay [12]: Human Leukocyte Antigen - DR isotype (HLADR), HLA-DRA (gene 3122)
Kind of assay: BSK_CASM3C_HLADR: BioMAP Diversity Plus: CASM3C Assay for Human Leukocyte Antigen - DR isotype (HLADR) Biomarker Activity (AID 2283043).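 Note: cell-surface HLA-DR protein level quantified by ELISA.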 To be noted: primary human coronary artery smooth muscle cells; actives raise or lower the signal.

Read-out in assay [13]: Macrophage colony-stimulating factor (MCSF), CSF1 (gene 1435)
Kind of assay: BSK_CASM3C_MCSF: BioMAP Diversity Plus: CASM3C Assay for Macrophage colony-stimulating factor (MCSF) Biomarker Activity (AID 2283044).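 Note: M-CSF protein amount quantified by ELISA after 24 h exposure.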 To be noted: primary human coronary artery smooth muscle cells; actives raise or lower the signal.

Read-out in assay [14]: Low-density lipoprotein receptor (LDLR), LDLR (gene 3949)
In words: BSK_CASM3C_LDLR: BioMAP Diversity Plus: CASM3C Assay for Low-density lipoprotein receptor (LDLR) Biomarker Activity (AID 2283045).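 Note: LDLR protein level on the cell surface quantified by ELISA.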 The note with it: primary human coronary artery smooth muscle cells; actives raise or lower the signal.

Read-out in assay [15]: Monocyte Chemoattractant Protein-1 (MCP1), CCL2 (gene 6347)
In words: BSK_CASM3C_MCP1: BioMAP Diversity Plus: CASM3C Assay for Monocyte Chemoattractant Protein-1 (MCP1) Biomarker Activity (AID 2283046).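 Note: MCP-1 level quantified by ELISA 24 h after dosing.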 To be noted: primary human coronary artery smooth muscle cells; actives raise or lower the signal.

Assay [16] in a line: BSK_CASM3C_Proliferation: Cell Proliferation Assessment in the BioMAP Diversity Plus: CASM3C Assay (AID 2283047).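 Note: sulforhodamine B total protein stain as relative cell number at 560 nm; sub-confluent cells exposed 48 h before staining; fitted both ways against DMSO so gain or loss of cell number.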 The note with it: primary human coronary artery smooth muscle cells.
Read-out in assay [17]: Monokine induced gamma interferon (MIG), CXCL9 (gene 4283)
Kind of assay: BSK_CASM3C_MIG: BioMAP Diversity Plus: CASM3C Assay for Monokine induced gamma interferon (MIG) Biomarker Activity (AID 2283048).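 Note: MIG protein level measured by ELISA.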 To be noted: primary human coronary artery smooth muscle cells; actives raise or lower the signal.

Read-out in assay [18]: serum amyloid A (SAA), SAA1 (gene 6288)
Kind of assay: BSK_CASM3C_SAA: BioMAP Diversity Plus: CASM3C Assay for serum amyloid A (SAA) Biomarker Activity (AID 2283049).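 Note: SAA protein level quantified by ELISA.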 To be noted: primary human coronary artery smooth muscle cells; actives raise or lower the signal.

Assay [19] can be described thus: BSK_CASM3C_SRB: Viability Assessment in the BioMAP Diversity Plus: CASM3C Assay (AID 2283050).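 Note: total protein by SRB staining as cytotoxicity measure in parallel cultures.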 The note with it: primary human coronary artery smooth muscle cells.

For the compound `CCOC(=O)CN[C@@H](C(=O)N1CC[C@H]1C(=O)NCc1ccc(/C(N)=N/O)cc1)C1CCCCC1`, the outcome in assay [1], in assay [2], in assay [3], in assay [4], in assay [5] and in [6] was inactive. Moreover, the outcome in assay [7], in assay [8], in assay [9], in [10], in [11] and in assay [12] was inactive. Also, the outcome in [13], in assay [14], in assay [15], in assay [16], in [17] and in assay [18] was inactive. Moreover, the result in [19] was inactive.
As to `CC(C)(C)c1ccc(O)c(O)c1`, the outcome in assay [1], in assay [2], in [4], in assay [5], in assay [6] and in assay [7] was inactive. Moreover, the outcome in assay [8], in [9], in assay [10], in [12], in assay [13] and in assay [14] was inactive. Moreover, the outcome in [15], in assay [17], in assay [18] and in assay [19] was inactive. Besides, the AC50 in [3] was 17.1 µM (active).
As for `O=S(=O)(O)C(F)(F)C(F)(F)C(F)(F)C(F)(F)C(F)(F)C(F)(F)C(F)(F)C(F)(F)C(F)(F)C(F)(F)F`, the result in assay [1], in assay [3], in [4], in assay [7], in assay [8] and in [9] was inactive. For the same compound, the result in assay [10], in assay [11], in assay [12], in assay [13], in assay [14] and in assay [15] was inactive. In addition, the result in [16], in [17] and in [19] was inactive. Besides, the concentration at half-maximal activity (AC50) was 18.2 µM (active) and 15.8 µM (active) in assay [2]; 7.29 µM (active) and 5.4 µM (active) in [6]; 21.5 µM (active) in assay [8]; 13.3 µM (active) in assay [13]; 8.66 µM (active) in assay [17]; 13.3 µM (active) and 20.4 µM (active) in assay [18].
With `CCCCC(CC)C(=O)OCCOCCOCCOCCOC(=O)C(CC)CCCC` (stereo not given), the outcome in [1], in assay [2], in assay [3], in assay [4], in assay [5] and in assay [6] was inactive. Also, the result in assay [7], in assay [8], in assay [10], in assay [11], in assay [12] and in assay [13] was inactive. Moreover, the result in assay [14], in [15], in assay [16], in assay [17], in assay [18] and in [19] was inactive. For the same compound, the AC50 in [9] is 11.3 µM (active).
As to `CN(CCO)S(=O)(=O)C(F)(F)C(F)(F)C(F)(F)C(F)(F)C(F)(F)C(F)(F)C(F)(F)C(F)(F)F`, the result in assay [1], in assay [2], in [3], in assay [4], in assay [6] and in [7] was inactive. For the same compound, the outcome in assay [8], in assay [9], in [10], in assay [11], in assay [12] and in assay [13] was inactive. Also, the outcome in assay [14], in assay [15], in [16], in assay [17], in assay [18] and in [19] was inactive. The AC50 in assay [17] is 0.0293 µM (active).

The record behind these values is PubChem BioAssay (EPA / NIEHS).
